Assay results reported in the supplement of paper PMC4954754.
± gives the uncertainty stated by the source.

What follows are molecules tested on HEK293T-Rex ERSE-FLuc (assay: ERSE-FLuc reporter activation, triplicate confirmation, relative to 500 nM thapsigargin (% of thapsigargin); higher = stronger ATF6/ERSE reporter activation). Settings: 6.8 µM; 18 h; screen: confirmation.
Description: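 HEK293T-Rex cells stably expressing the ERSE-firefly luciferase (BiP promoter, ATF6-preferring) or XBP1-splicing Renilla luciferase (IRE1/XBP1s) reporter, 1536-well plates, compound at 6.8 µM for 18 hr at 37 °C; luminescence read […] and expressed as % activation = 100*(compound - median DMSO)/(median 500 nM thapsigargin - median DMSO). Primary screen was single-pass; confirmation screen in triplicate (mean ± SD).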

Row | Structure (SMILES) | ERSE-FLuc reporter activation
1 | COc1ccc(/C=N/c2sc3c(c2C(N)=O)CCCC3)cc1 | 26.4 ± 4.8
2 | COc1c(O)cc2oc(-c3ccc(O)c(O)c3)cc(=O)c2c1O | 133 ± 21
3 | Cc1cc(C)nc(/N=C(\N)Nc2ccc(OCc3ccccc3)cc2)n1 | 53.1 ± 14
4 | O=C1NC(=Nc2ccccc2)S/C1=C/c1ccc(O)c(O)c1 | 38.4 ± 10
5 | Cc1cc2nc(/C(C#N)=C/c3ccco3)[nH]c2cc1C | 34.1 ± 8.6
6 | CC(C)c1ccc(NC(=O)/C=C/c2ccco2)cc1 | 26.6 ± 5.9
7 | Nc1ccc2nc(-c3ccccn3)[nH]c2c1 | 26.8 ± 9.3
8 | Oc1ccc(/C=N/Nc2cccc3cccnc23)c(O)c1 | 40.8 ± 12
9 | CCOC(=O)c1sc(NC(=O)c2cccc3ccccc23)nc1C | 27.3 ± 2.2
10 | N#Cc1ccc(-c2cccs2)nc1SCc1ccccn1 | 25.2 ± 6.2
11 | Cc1ccc(O)c(N/C=C/C(=O)c2cccs2)c1 | 62.1 ± 12
12 | C=CCNC(=O)c1cc(-c2ccccc2)on1 | 43.4 ± 5
13 | CCCNC(=O)c1ccc2nc(-c3ccc4[nH]ccc4c3)sc2c1 | 33.4 ± 9.7
14 | O=c1/c(=C/c2ccc(O)c(O)c2)sc2nc3ccccc3n12 | 37.5 ± 3.7
15 | CC(C)c1ccc(/C=N\NC(=O)c2ccccc2)cc1 | 27.4 ± 3.1
16 | COC(=O)c1ccc(C(=O)Nc2ccccc2N)cc1 | 32.9 ± 4.2
17 | CC(=Nc1ccc(O)cc1)c1sc2ccccc2c1O | 27.4 ± 4.2
18 | Cc1ccc(O)c(NC(=O)c2cc(-c3ccc(F)cc3)on2)c1 | 31.9 ± 8.4

Row | Structure (SMILES) | ERSE-FLuc reporter activation
19 | CCc1nc2sc(C(=O)c3ccccc3)c(N)c2cc1C | 26.2 ± 2.5
20 | Cc1ccc(C(=O)Nc2ccccc2N)cc1 | 56.8 ± 4.5
21 | COc1ccc2oc(=Nc3cc(F)ccc3F)c(C(N)=O)cc2c1 | 25.3 ± 4.6
22 | CCc1cc2c(=O)c(-c3ccc4c(c3)OCCO4)coc2cc1OC | 34.7 ± 3.1
23 | COc1ccccc1/C=C/C(=O)Nc1ccc(Cl)cn1 | 27.9 ± 6.6
24 | Nc1cn(-c2ccccc2)nc1-c1cccs1 | 28.6 ± 6.5
25 | Cc1cc2nc(-c3ccc(SCC#N)nc3)[nH]c2cc1C | 26.8 ± 1.7
26 | CCOc1cc(/C=C2/NC(=O)N(c3cccc(Cl)c3)C2=O)ccc1O | 30.5 ± 9.3
27 | NC(=O)c1c(NC(=O)COc2ccccc2)sc2c1CCC2 | 27.1 ± 3.2
28 | COc1ccc(/C=C(\C#N)c2nc3ccccc3n2C)cc1 | 38.1 ± 7.2
29 | O=C(N/N=C/c1cccc(Cl)c1Cl)c1ccccc1O | 25.3 ± 1.4
30 | O=[N+]([O-])c1ccccc1N/N=C/c1ccc(O)c(O)c1 | 43.3 ± 6.8
31 | Oc1ccc(-c2csc(-c3ccccc3)n2)cc1O | 61.5 ± 5.1
32 | O=C(N/N=C/c1ccc2c(c1)OCO2)c1cccc(F)c1 | 27.1 ± 2.4
33 | CCOc1cccc(C(=O)Nc2ccc(Br)cn2)c1 | 26 ± 3.3
34 | Oc1ccc(-c2csc3nc(-c4ccccc4)nn23)c(O)c1 | 33.9 ± 2.6
35 | COc1ccc(Nc2nccn3c(-c4ccsc4)cnc23)cn1 | 38.1 ± 6.9
36 | COc1ccc(-c2csc(N(CC3CCCO3)C(=O)CCl)n2)cc1 (stereo unspecified) | 25.3 ± 4.3
